Laboratory results as given in PubChem BioAssay (NCATS).
Calls of active or inactive are those of the source. Calls follow the shape of the dose curve; as a rule, active = well fitted curve in the direction sought with a large enough effect; inconclusive = small, poorly fitted or top-dose-only effect, or another doubt; inactive = no such curve, though single readings can be large or run the other way.

These compounds were tested against Alpha-galactosidase (Coffea arabica) (UniProt Q42656) (assay: Counterscreen for Glucocerebrosidase Inhibitors: qHTS Assay for Coffee Bean alpha-Galactosidase at pH 4.5 (AID 957;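 also: plate controls were enzyme alone for no effect and no enzyme for full effect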)). Settings: purified coffee bean alpha-galactosidase, fluorogenic substrate; series mostly up to 76.9 µM; activity change, negative = inhibition: at the top concentration.
Alpha-galactosidase (Coffea arabica), sequence (Q42656 whole entry, looked up): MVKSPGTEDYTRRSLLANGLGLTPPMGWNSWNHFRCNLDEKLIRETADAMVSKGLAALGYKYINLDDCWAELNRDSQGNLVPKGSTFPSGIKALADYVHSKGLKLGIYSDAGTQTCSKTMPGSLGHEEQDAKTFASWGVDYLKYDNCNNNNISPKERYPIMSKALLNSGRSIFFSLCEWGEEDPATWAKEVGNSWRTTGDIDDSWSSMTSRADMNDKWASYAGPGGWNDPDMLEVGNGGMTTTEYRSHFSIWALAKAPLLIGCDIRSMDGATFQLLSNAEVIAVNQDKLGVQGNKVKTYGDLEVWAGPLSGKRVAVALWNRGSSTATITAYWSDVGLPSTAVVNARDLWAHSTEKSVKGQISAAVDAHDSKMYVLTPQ
Summary of the method: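 Enzyme is added first (2 nM final), then compounds titrated from 0.7 nM to 77 uM, then 80 uM 4-methylumbelliferyl alpha-D-galactopyranoside; after 20 min at room temperature a pH 10 NaOH/glycine stop precedes fluorescence reading at 365/440 nm.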

SMILES | activity change, negative = inhibition
CN1CCC[C@@H]1c1cccnc1 | -1.46% (inactive)
Nc1nc2ccc(OC(F)(F)F)cc2s1 | -0.736% (inactive)
Nc1ccc(S(=O)(=O)Nc2ccnn2-c2ccccc2)cc1 | -0.507% (inactive)
Clc1cccc(Cl)c1NC1=NCCN1 | 0.541% (inactive)
CC(=O)N1CCN(c2ccc(OC[C@H]3CO[C@](Cn4ccnc4)(c4ccc(Cl)cc4Cl)O3)cc2)CC1 | -3.01% (inactive)
O=C(O)CCCCCCCC(=O)O | -1.43% (inactive)
Cc1nc2ccccn2c(=O)c1CCN1CCC(C(=O)c2ccc(F)cc2)CC1 | 2.78% (inactive)
COc1cc(-c2ccc(=O)[nH]n2)ccc1OC(F)F | 2.39% (inactive)
NC(N)=Nc1nc(CSCC/C(N)=N/S(N)(=O)=O)cs1 | -0.889% (inactive)
CCN(CC)C(=O)c1ccc(O)c(OC)c1 | 1.61% (inactive)
CCO/C([O-])=N/c1c[n+](N2CCOCC2)no1 | -0.275% (inactive)
Cc1scc2c1N(C(=O)CN1CCN(C)CC1)c1ccccc1NC2=O | -2.04% (inactive)
O=C1NCC2(CCN(CCc3ccccc3)CC2)O1 | -1.9% (inactive)
CCN(CC)CCNC(=O)c1ccc(N)cc1 | 0.289% (inactive)
NC(=O)N1c2ccccc2C=Cc2ccccc21 | -1.59% (inactive)
Nc1cc(=O)[nH]c(N)n1 | 0.489% (inactive)
O=C(CCCN1CCC2(CC1)C(=O)NCN2c1ccccc1)c1ccc(F)cc1 | -1.35% (inactive)
CC(=O)Oc1cc(C(C)C)c(OCCN(C)C)cc1C | -0.0202% (inactive)
O=c1[nH]oc2c1CCNC2 | -0.191% (inactive)
C[C@H](CS)C(=O)N1CCC[C@H]1C(=O)O | 0.298% (inactive)
CCN(CC)CCOC(=O)c1ccc(N)cc1 | 0.767% (inactive)
CN1C(C)(C)CCCC1(C)C | 4.56% (inactive)
CN1C(C(=O)Nc2ccccn2)=C(O)c2ccccc2S1(=O)=O | -4.19% (inactive)
CCOC(=O)c1cnc2c(cnn2CC)c1NN=C(C)C | 1.07% (inactive)
O=C(O)CN(CCN(CC(=O)O)CC(=O)O)CCN(CC(=O)O)CC(=O)O | -1.18% (inactive)
N[C@@H](COP(=O)(O)O)C(=O)O | -2.16% (inactive)
Cc1ccc(Cl)c(Nc2ccccc2C(=O)O)c1Cl | 0.687% (inactive)
Cc1nc2c([nH]1)c(=O)n(C)c(=O)n2Cc1ccco1 | -0.558% (inactive)
CCCCCCCCCCCCCCCC(=O)NCCO | -0.0802% (inactive)
